The results in this text go back to ChEMBL document CHEMBL1961873, “Compounds: GSK PKIS; Assays: Nanosyn kinase panel” (2012).

What is called inhibition is the drop in the measured response relative to a control, in per cent.

The target of experiment [1] is Serine/threonine-protein kinase MRCK alpha (Homo sapiens) (UniProt Q5VT25). Particulars: at 0.1 µM.
Experiment [2] has the same target. Particulars: at 1 µM.
Experiment [3] has as its target Serine/threonine-protein kinase MRCK beta (Homo sapiens) (UniProt Q9Y5S2). Particulars: at 0.1 µM.
For experiment [4] the target is unchanged. As to conditions: at 1 µM.
The target in experiment [5] is Ribosomal protein S6 kinase alpha-5 (Homo sapiens) (UniProt O75582). As to conditions: at 0.1 µM.
For experiment [6] the target is unchanged. Particulars: at 1 µM.
The target of experiment [7] is Ribosomal protein S6 kinase alpha-4 (Homo sapiens) (UniProt O75676). Particulars: at 0.1 µM.
For experiment [8] the target is unchanged. As to conditions: at 1 µM.
The target in experiment [9] is Ribosomal protein S6 kinase beta-1 (Homo sapiens) (UniProt P23443). As to conditions: at 0.1 µM.
The target is the same in experiment [10]. As to conditions: at 1 µM.
Experiment [11] has as its target T1, 3-phosphoinositide-dependent protein kinase 1 (Homo sapiens) (UniProt O15530).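 Further: values are mean inhibition of PDK1.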
T1 sequence (whole entry): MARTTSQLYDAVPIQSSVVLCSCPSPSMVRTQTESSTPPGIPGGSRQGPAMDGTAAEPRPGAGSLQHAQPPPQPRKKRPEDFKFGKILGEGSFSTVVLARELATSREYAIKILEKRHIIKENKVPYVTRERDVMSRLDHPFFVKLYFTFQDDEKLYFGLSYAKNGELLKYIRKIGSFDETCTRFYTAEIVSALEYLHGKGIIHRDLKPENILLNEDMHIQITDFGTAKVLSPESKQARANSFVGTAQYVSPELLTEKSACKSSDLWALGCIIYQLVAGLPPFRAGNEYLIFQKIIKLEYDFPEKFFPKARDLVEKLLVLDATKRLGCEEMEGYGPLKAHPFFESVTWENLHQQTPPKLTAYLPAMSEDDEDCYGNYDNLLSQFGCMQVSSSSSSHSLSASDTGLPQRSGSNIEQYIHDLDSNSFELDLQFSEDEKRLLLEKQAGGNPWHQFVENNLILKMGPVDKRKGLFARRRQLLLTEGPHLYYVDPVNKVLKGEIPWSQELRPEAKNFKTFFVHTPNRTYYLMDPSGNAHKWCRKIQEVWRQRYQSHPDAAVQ
Particulars: at 0.1 µM.

Experiment [12] concerns the target cAMP-dependent protein kinase catalytic subunit alpha (Homo sapiens) (UniProt P17612). Particulars: at 0.1 µM.
The target is the same in experiment [13]. As to conditions: at 1 µM.
The target in experiment [14] is Protein kinase C alpha type (Homo sapiens) (UniProt P17252). As to conditions: at 0.1 µM.
Experiment [15] shares this target. As to conditions: at 1 µM.
For experiment [16], the target named is Protein kinase C beta type (Homo sapiens) (UniProt P05771). Particulars: at 0.1 µM.
The target is the same in experiment [17]. Particulars: at 1 µM.
For experiment [18], the target named is Protein kinase C eta type (Homo sapiens) (UniProt P24723). Particulars: at 0.1 µM.
Experiment [19] shares this target. Particulars: at 1 µM.
Experiment [20] addresses Protein kinase C gamma type (Homo sapiens) (UniProt P05129). As to conditions: at 0.1 µM.

Sequence of Serine/threonine-protein kinase MRCK beta (Homo sapiens) (Q9Y5S2 whole entry): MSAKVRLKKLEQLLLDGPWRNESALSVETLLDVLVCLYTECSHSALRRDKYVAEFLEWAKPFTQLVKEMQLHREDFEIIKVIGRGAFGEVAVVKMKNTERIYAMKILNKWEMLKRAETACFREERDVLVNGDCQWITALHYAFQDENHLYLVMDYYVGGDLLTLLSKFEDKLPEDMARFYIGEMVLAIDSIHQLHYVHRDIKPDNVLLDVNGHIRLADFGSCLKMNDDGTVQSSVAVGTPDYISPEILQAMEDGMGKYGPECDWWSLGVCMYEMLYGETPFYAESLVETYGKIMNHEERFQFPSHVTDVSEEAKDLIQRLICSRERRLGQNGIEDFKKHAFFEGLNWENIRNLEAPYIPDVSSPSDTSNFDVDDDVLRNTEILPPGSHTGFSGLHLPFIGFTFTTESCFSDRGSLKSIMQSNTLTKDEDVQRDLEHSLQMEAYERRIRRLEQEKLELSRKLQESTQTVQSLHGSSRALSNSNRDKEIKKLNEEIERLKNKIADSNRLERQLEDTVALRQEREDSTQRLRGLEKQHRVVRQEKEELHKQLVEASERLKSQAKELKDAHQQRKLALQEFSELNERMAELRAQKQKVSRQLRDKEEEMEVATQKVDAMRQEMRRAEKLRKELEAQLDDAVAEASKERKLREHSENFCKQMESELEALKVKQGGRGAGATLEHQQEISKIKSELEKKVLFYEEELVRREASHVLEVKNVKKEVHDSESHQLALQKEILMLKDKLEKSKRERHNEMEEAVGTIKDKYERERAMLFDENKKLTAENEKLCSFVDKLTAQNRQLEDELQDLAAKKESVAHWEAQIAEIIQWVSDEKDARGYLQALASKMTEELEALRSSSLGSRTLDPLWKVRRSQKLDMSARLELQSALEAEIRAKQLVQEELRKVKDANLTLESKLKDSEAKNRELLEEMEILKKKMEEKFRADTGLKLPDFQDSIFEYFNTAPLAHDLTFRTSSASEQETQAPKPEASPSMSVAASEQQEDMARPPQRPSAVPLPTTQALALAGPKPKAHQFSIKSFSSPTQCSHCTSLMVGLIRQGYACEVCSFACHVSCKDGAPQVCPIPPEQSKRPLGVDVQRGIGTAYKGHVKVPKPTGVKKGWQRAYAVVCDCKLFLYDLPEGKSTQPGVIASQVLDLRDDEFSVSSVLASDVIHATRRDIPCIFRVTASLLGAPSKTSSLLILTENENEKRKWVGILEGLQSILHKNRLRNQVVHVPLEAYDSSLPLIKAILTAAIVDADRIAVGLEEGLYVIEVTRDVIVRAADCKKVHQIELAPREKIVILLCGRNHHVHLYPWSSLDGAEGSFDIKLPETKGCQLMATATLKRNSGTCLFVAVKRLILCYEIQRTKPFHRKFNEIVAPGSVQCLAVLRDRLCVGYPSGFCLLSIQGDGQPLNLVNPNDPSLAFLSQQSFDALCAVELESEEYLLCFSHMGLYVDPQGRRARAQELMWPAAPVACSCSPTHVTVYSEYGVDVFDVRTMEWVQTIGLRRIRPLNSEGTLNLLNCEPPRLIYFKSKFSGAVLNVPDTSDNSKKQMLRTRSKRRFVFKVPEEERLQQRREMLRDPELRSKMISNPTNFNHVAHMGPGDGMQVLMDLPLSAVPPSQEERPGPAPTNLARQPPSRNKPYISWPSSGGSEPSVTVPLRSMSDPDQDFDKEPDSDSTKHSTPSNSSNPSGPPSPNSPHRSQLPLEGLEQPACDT
Sequence of Ribosomal protein S6 kinase alpha-4 (Homo sapiens) (O75676 whole entry, looked up): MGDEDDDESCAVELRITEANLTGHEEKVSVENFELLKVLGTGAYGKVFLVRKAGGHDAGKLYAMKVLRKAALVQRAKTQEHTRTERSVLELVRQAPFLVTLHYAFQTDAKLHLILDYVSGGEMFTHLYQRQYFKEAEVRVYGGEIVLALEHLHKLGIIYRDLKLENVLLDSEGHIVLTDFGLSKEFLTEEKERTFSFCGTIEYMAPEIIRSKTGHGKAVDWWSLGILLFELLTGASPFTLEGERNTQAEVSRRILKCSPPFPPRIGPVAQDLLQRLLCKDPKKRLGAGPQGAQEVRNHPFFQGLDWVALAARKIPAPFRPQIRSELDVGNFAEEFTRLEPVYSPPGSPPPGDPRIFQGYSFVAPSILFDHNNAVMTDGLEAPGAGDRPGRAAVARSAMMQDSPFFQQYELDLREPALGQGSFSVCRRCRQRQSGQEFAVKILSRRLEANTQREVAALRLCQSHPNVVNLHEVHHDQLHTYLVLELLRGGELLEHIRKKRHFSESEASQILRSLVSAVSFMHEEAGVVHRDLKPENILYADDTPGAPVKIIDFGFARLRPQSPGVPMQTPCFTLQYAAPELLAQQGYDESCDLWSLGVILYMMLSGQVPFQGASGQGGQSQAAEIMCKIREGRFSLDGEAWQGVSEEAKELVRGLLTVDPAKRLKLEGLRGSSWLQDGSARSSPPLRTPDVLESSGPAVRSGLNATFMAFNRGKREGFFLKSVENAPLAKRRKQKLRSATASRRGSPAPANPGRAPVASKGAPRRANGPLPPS
Sequence of Ribosomal protein S6 kinase alpha-5 (Homo sapiens) (O75582 whole entry, looked up): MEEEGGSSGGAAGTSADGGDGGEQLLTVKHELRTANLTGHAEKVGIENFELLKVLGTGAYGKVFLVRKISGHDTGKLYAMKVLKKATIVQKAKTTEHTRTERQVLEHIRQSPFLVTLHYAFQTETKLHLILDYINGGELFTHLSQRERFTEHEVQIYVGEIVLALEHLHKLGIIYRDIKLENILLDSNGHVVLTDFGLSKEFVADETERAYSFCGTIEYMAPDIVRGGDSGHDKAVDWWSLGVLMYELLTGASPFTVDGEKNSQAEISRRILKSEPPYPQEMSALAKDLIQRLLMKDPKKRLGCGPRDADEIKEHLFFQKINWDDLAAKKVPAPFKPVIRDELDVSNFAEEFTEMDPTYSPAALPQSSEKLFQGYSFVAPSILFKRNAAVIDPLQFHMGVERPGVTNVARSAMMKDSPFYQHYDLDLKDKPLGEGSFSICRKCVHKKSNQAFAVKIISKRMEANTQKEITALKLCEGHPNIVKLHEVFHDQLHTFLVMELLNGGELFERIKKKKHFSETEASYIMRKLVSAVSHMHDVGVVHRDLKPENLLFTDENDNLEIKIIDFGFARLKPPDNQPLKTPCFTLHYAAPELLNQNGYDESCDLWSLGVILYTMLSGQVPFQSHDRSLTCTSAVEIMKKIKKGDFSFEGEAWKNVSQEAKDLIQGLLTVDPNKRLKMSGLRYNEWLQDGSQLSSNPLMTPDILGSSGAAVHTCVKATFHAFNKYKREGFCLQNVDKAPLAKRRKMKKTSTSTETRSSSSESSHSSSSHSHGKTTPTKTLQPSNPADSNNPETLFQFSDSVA

With `COC(=O)Nc1nc2ccc(S(=O)(=O)c3ccc(NC(=O)Nc4cc(C(F)(F)F)ccc4F)cc3)cc2[nH]1`, the inhibition in experiment [1] was 0.58%; in experiment [2] it was -0.35%; in [3], 1.96%; in [4] it was 1.32%; in [5], 2.41%; in [6], 1.23%. The inhibition in experiment [7] is 0.77%; in experiment [8] it was 4.31%; in experiment [9] it was 2.42%; in [10], 0.71%; in [11] it was 1.73%; in experiment [12], 1.93%. The inhibition in experiment [13] was 1.3%; in [14], 0.42%; in experiment [15], -0.51%; in experiment [16], 0.31%; in experiment [17] it was 0.32%; in experiment [18] it was 0.95%. Further, the inhibition in experiment [19] came out at 2.18%; in experiment [20], 0.47%.
Consider `COc1cc(Nc2nccc(Nc3ccc4c(C)n[nH]c4c3)n2)cc(OC)c1OC`, for which the inhibition in experiment [1] was 1.61%; in experiment [2], -0.15%; in experiment [3], 1.88%; in experiment [4] it was 1.78%; in experiment [5], 3.58%; in [6], 2.96%. For the same compound, the inhibition in experiment [7] came to 1.54%; in experiment [8], 2.58%; in experiment [9] it was 0.65%; in [10] it was 1.09%; in experiment [11], 2.76%; in experiment [12], 2.38%. Further, the inhibition in experiment [13] turned out to be 14%; in [14] it was 1.29%; in experiment [15], 10.2%; in [16], 1.4%; in experiment [17], 1.99%; in experiment [18], 3.09%. In addition, the inhibition is -1.03% in experiment [19] and 3.2% in [20].
Take `CCCN(CCS(C)(=O)=O)Cc1ccc(-c2ccc3ncnc(Nc4ccc(OCc5cccc(F)c5)c(Cl)c4)c3c2)o1`: the inhibition in [1] was -1.08%; in experiment [2] it was 0.54%; in experiment [3], -0.36%; in [4] it was 0.64%; in experiment [5], 7.14%; in experiment [6], 6.79%. In addition, the inhibition in experiment [7] came to 1.76%; in [8], 1.8%; in experiment [9], 1.21%; in [10], 1.92%; in [11] it was 1.25%; in experiment [12] it was 0.67%. Also, the inhibition in [13] was 1.36%; in experiment [14], 0.08%; in [15] it was 1.04%; in [16], 0.26%; in [17], 0.52%; in [18] it was 2.45%. Besides, the inhibition in [19] came out at 3.94%; in experiment [20], 1.25%.
As for `CCn1c(-c2nonc2N)nc2cnc(Oc3cccc(NC(=O)c4ccc(N(C)C)cc4)c3)cc21`, the inhibition in [1] turned out to be 7.29%; in experiment [2] it was 53.4%; in experiment [3], 17%; in [4], 62.9%; in experiment [5], 60.2%; in experiment [6] it was 80.5%. The inhibition in experiment [7] turned out to be 61.2%; in experiment [8], 79%; in experiment [9] it was 71.7%; in experiment [10], 90.4%; in experiment [11] it was 1.22%; in [12], 19.6%. The inhibition in [13] stood at 70.5%; in experiment [14], 0.56%; in experiment [15], 7.8%; in [16], 16.7%; in experiment [17] it was 53.6%; in [18], 43.6%. In addition, the inhibition in [19] worked out at 88%; in experiment [20], 3.96%.
As for `CCOc1ccc2c(-c3ccnc(Nc4cccc(C(F)(F)F)c4)n3)cnn2n1`, the inhibition in experiment [1] is -4.67%; in [2], -1.89%; in [3] it was -0.48%; in experiment [4], -1.84%; in experiment [5], 0.66%; in [6], -1.09%. The inhibition in experiment [7] was 1.4%; in experiment [8], -0.01%; in experiment [9] it was 0.31%; in experiment [10], -0.17%; in [11], -2.03%; in experiment [12], 1.32%. Besides, the inhibition in [13] came to 1.22%; in experiment [14] it was 0.95%; in experiment [15] it was 0.74%; in experiment [16], 0.58%; in experiment [17] it was 0.67%; in experiment [18], 0.98%. Moreover, the inhibition in experiment [19] was -0.29%; in experiment [20] it was 4.45%.
For the compound `CC1=C(C(=O)Nc2cc(Cl)c3[nH]ncc3c2)C(c2ccc(C(F)(F)F)cc2)CC(=O)N1` (stereo not given), the inhibition in experiment [1] was found to be 17.2%; in [2], 64.6%; in experiment [3], 23.8%; in experiment [4] it was 65.5%; in experiment [5] it was 56.3%; in experiment [6] it was 81.7%. The inhibition turned out to be 32.4% in experiment [7]; 68.9% in [8]; 8.47% in experiment [9]; 41.7% in experiment [10]; 1.84% in experiment [11]; 21.8% in experiment [12]. Further, the inhibition in [13] was 71%; in experiment [14] it was 0.91%; in experiment [15], 1.52%; in [16] it was 0.15%; in experiment [17], 2.02%; in [18], 5.7%. In addition, the inhibition in experiment [19] was determined as 39.1%; in experiment [20], 3.92%.
In the case of `CCc1nn2ncccc2c1-c1ccnc(NC2CC2)n1`, the inhibition in experiment [1] worked out at 3.74%; in experiment [2], 2.27%; in experiment [3], 1.18%; in experiment [4], 2.16%; in experiment [5], 0.41%; in [6], 1.19%. The inhibition was found to be 1.26% in [7]; 3.44% in experiment [8]; 1.12% in experiment [9]; 2.51% in [10]; 1.73% in [11]; 0.78% in experiment [12]. Further, the inhibition was 1.73% in experiment [13]; 0.35% in [14]; 1.73% in experiment [15]; 1.02% in experiment [16]; 2.65% in [17]; 0.47% in experiment [18]. Also, the figures for the inhibition in [19] and in experiment [20] were 0.53% and 0.95%, respectively.
For the compound `CNC(=O)c1cncc(/C=C/c2ccccc2Cl)c1`, the inhibition in experiment [1] was 1.52%; in experiment [2] it was 2.33%; in experiment [3], -0.05%; in [4], 0.26%; in experiment [5], 3.05%; in [6], 3.68%. Also, the inhibition in experiment [7] was 1.83%; in experiment [8], 1.78%; in experiment [9], 0.27%; in experiment [10] it was 0.23%; in experiment [11], -0.25%; in experiment [12], 1.4%. For the same compound, the inhibition is 3.17% in [13]; 0.42% in experiment [14]; -0.07% in [15]; 2.7% in experiment [16]; 5.12% in experiment [17]; 1.33% in experiment [18]. The inhibition in experiment [19] worked out at 2.39%; in [20], 3.03%.
